This passage reports growth inhibition results from PubChem BioAssay (NCI).

A short description of the test: NCI Yeast Anticancer Drug Screen. Data for the bub3 strain (AID 167). The following applies: S. cerevisiae bub3 mutant strain, active compounds read high. The method, then:
Growth inhibition of yeast strains with defined genetic alterations is measured as a screen for potential anti-cancer activity. Selected strains with alterations in DNA damage repair or cell cycle control were exposed to compounds and growth inhibition was measured relative to vehicle treated controls. The strain used in this assay is bub3

Where [1] appears, read: at 5.0 µM (retest, dose inferred, filed as 0.5).
The mark [2] stands for this setting: at 50.0 µM (retest, dose inferred, filed as 5.0).

“And” between values parts separate entries of the source, which are not always exact repeats. Equal values may be shown once. The panel holds about 79,000 compounds, 15% with a hit somewhere; the sample as a whole holds those more often. Unmarked numbers belong to inactive results. The source made the active and inactive calls. Rule as the data show it: active = growth inhibition above about 70%; inactive = the rest.

`Nc1cc(-c2ccccc2)ccc1O`: the growth inhibition runs as follows: under setting [1], 0%; under setting [2], 29%; (at 50.0 µM) 99.1% (active).

Consider `CCCCCCCCCCCCSC(=N)N`, for which the growth inhibition reads like this: under setting [1], 72% (active); under setting [2], 95% (active); (at 50.0 µM) 98.7% (active).

As for `Oc1ccc(Br)cc1Sc1cc(Br)ccc1O`, the growth inhibition is 16% under setting [1], 99% (active) under setting [2] and 99.2% (active) (at 50.0 µM).

With `O=[N+]([O-])c1ccc(C(Br)c2ccc([N+](=O)[O-])cc2)cc1`, the growth inhibition by setting is: under setting [1], 15%; under setting [2], 100% (active); (at 50.0 µM) 99.7% (active).

As to `COc1cccc(NC(=O)c2c(SC)c(C#N)c(=O)n(N)c2N)c1`, the growth inhibition runs as follows: under setting [1], 7%; under setting [2], 99% (active).

As for `O=Nc1ccc2ccccc2c1O`, the growth inhibition runs as follows: under setting [1], 3%; under setting [2], 93% (active); (at 50.0 µM) 89.5% (active).

Turning to `C=C(C)C1CC2(C)C(C)CC(O)CC2C(OC(=O)C=C(C)C)C1O` (stereo not given), the growth inhibition reads like this: under setting [1], 15%; under setting [2], 78% (active); (at 50.0 µM) 80.1% (active).

As for `COc1cc(/C=C/c2ccnc3ccccc23)cc(OC)c1OC`, the growth inhibition reads like this: under setting [1], 43%; under setting [2], 92% (active); (at 50.0 µM) 72.6% (active).

Regarding `CCOC(=O)c1[nH]c(C#N)c(C(=O)OCC)c1C`, the growth inhibition reads like this: under setting [1], 3%; under setting [2], 48%; (at 50.0 µM) 53.2%.

Turning to `O=[N+]([O-])CC(O)c1ccccc1` (stereo not given), the growth inhibition is -2% under setting [1], 1% under setting [2] and 50.9% (at 50.0 µM).

Consider `CCOC(=O)NC(/C=C/c1ccccc1)NC(=O)OCC`, for which the growth inhibition runs as follows: under setting [1], 2%; under setting [2], -20%; (at 50.0 µM) 11.8%.

In the case of `S=C=Nc1ccc(N2CCOCC2)cc1`, the growth inhibition is 26% under setting [1], 98% (active) under setting [2] and 99.2% (active) (at 50.0 µM).

For the molecule `CCCCCCCCCCCC[S+](C)CC(=O)[O-]` (stereo not given), the growth inhibition was 19% under setting [1], 89% (active) under setting [2] and 27.9% (at 50.0 µM).

Consider `COc1ccc(NS(=O)(=O)c2ccccc2)cc1`, for which the growth inhibition (at 50.0 µM) is 1.55% and 8.9%.

As for `NCC(O)c1ccc(O)c(O)c1` (stereo not given), the growth inhibition (at 50.0 µM) is 28.5% and 13.4%.
